Where a name gives a salt, the structure may show the parent alone.
Legend:
Experiment in all cases: Euclidean distance of Cell Painting phenotypic profile (signed KS, 77 features) to DMSO centroid (dimensionless distance); higher = stronger phenotypic change vs DMSO (phenoactivity)
Details in all cases: 48 h; 5 or 10 uM (library dependent)
786-O = system: 786-O
Procedure, shortened: (§1)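 Library compounds were applied at 10 or 5 uM, depending on the library, with 0.1% DMSO final, for 48 h to five cancer lines and a healthy fibroblast line. After staining, cells were imaged confocally at 20X across 9 fields per well, and Harmony extracted 77 features, each scored as a signed Kolmogorov-Smirnov statistic against vehicle wells on the same plate. Phenoactivity is the Euclidean distance between each profile and the median vehicle profile, with profiles first plate-position corrected, correlation-weighted and averaged over replicates at the top dose.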

A549 = system: A549
Procedure, shortened: as §1

DU145 = system: DU145
Procedure, shortened: as §1

FB = system: FB
Procedure, shortened: as §1

HEPG2 = system: HEPG2
Procedure, shortened: as §1

OVCAR4 = system: OVCAR4
Procedure, shortened: as §1

| Structure (SMILES) | Euclidean distance (786-O) | Euclidean distance (A549) | Euclidean distance (DU145) | Euclidean distance (FB) | Euclidean distance (HEPG2) | Euclidean distance (OVCAR4) |
| --- | --- | --- | --- | --- | --- | --- |
| CCN1CCN(C(=O)Cc2ccc(Nc3ncc(F)c(Nc4ccc(C(=O)Nc5ccccc5Cl)cc4)n3)cc2)CC1 [Aurora A Inhibitor I] | 5.7 | 4.77 | 1.39 | 3.33 | 4.52 | 3.43 |
| C[CH2][Hg][S]c1ccccc1C(=O)[O-].[Na+] [Thimerosal] | 5.05 | 2.89 | 6.79 | 6.21 | 1.5 | 2.69 |
| CNC(=O)Oc1cccc2ccccc12 [Carbaryl] | 1.83 | 1.3 | 0.843 | 0.842 | 0.501 | 1.03 |
| CC1(C)S[C@@H]2[C@H](N)C(=O)N2[C@H]1C(=O)O [6-Aminopenicillanic acid] | 1.51 | 0.648 | 1.01 | 0.903 | 0.75 | 1.5 |
| CCC1=C[C@H]2CN3CCc4c([nH]c5ccccc45)[C@](C(=O)OC)(C2)[C@H]13 [Catharanthine] | 1.45 | 1.4 | 0.692 | 1.02 | 0.581 | 1.41 |
| CCNC(=O)C[C@@H]1N=C(c2ccc(Cl)cc2)c2cc(OC)ccc2-n2c(C)nnc21 | 1.96 | 1.78 | 1.76 | 3.4 | 1.26 | 1.66 |
| N#Cc1ccc(N2CCC[C@@H]2[C@@H](O)C(F)(F)F)cc1C(F)(F)F [Ligandrol (LGD-4033. VK-5211)] | 1.52 | 1.1 | 0.95 | 1.1 | 0.87 | 1.15 |
| COC(=O)C1=CCCN(C)C1 [Arecoline HBr] | 0.921 | 0.978 | 1.03 | 1.12 | 0.958 | 1.12 |
| O=C(O[C@H]1C[N+]2(CCCOc3ccccc3)CCC1CC2)C(O)(c1cccs1)c1cccs1 [Aclidinium Bromide] | 1.15 | 1.13 | 1.29 | 0.774 | 0.61 | 1.23 |
| O=P1(NCCCl)OCCCN1CCCl (stereo not given) [Ifosfamide] | 0.866 | 0.788 | 1.12 | 0.925 | 1.13 | 1.39 |
| CN1[C@@H]2CC[C@H]1C[C@@H](OC(=O)C(CO)c1ccccc1)C2 (stereo not given in full) [Atropine] | 0.688 | 1.55 | 1.19 | 1 | 2.2 | 1.89 |
| Cc1cccc(Cc2c[nH]cn2)c1C [Detomidine HCl] | 1.46 | 0.895 | 1.16 | 0.994 | 1.89 | 1.34 |
| COc1cc(OC)c(OC)cc1C=O [Asaraldehyde] | 1.25 | 0.833 | 0.776 | 1.31 | 1.73 | 1.06 |
| CCC1(c2cccc(O)c2)CCCCN(C)C1 (stereo not given) [Meptazinol HCl] | 1.46 | 1.09 | 0.6 | 0.726 | 0.404 | 0.921 |
| CC(C)C(Br)C(=O)NC(N)=O (stereo not given) [Bromisoval] | 1.54 | 0.435 | 2.15 | 0.988 | 0.659 | 0.646 |
| CCOC(=O)c1cncn1[C@H](C)c1ccccc1 [Etomidate] | 2.62 | 1.77 | 2.36 | 2.6 | 1.08 | 1.9 |
| CN1[C@@H]2C[C@@H](OC(=O)[C@H](CO)c3ccccc3)C[C@H]1[C@@H]1O[C@@H]12 [Scopolamine HBr] | 1.07 | 0.645 | 0.406 | 0.816 | 0.391 | 1.01 |
| CC(C)(C)c1cc(C=C(C#N)C#N)cc(C(C)(C)C)c1O [Tyrphostin 9] | 3 | 2.48 | 1.41 | 1.32 | 0.766 | 1.95 |

| Structure (SMILES) | Euclidean distance (786-O) | Euclidean distance (A549) | Euclidean distance (DU145) | Euclidean distance (FB) | Euclidean distance (HEPG2) | Euclidean distance (OVCAR4) |
| --- | --- | --- | --- | --- | --- | --- |
| COc1cc2c(cc1OC)[C@@]13CCN4CC5=CCO[C@H]6CC(=O)N2[C@H]1[C@H]6[C@H]5C[C@H]43 [Brucine sulfate salt hydrate] | 1.36 | 0.862 | 0.987 | 1.47 | 0.722 | 0.846 |
| COc1cc(-n2c(=S)[nH]c3ccccc3c2=O)c(Cl)cc1Cl [Mdivi-1] | 1.11 | 1.02 | 0.97 | 1.3 | 0.841 | 0.792 |
| CCNC1(c2cccs2)CCCCC1=O (stereo not given) [Tiletamine Hydrochloride] | 1.22 | 1.39 | 1.26 | 1.39 | 0.678 | 1.75 |
| NCCc1c[nH]c2ccc(O)cc12 [Serotonin HCl] | 1.02 | 0.797 | 1.01 | 1.12 | 0.38 | 1.71 |
| Cc1ccc2c(c1)[C@]13CCCC[C@@H]1[C@H](C2)N(C)CC3 [Dimemorfan phosphate] | 1.28 | 1.25 | 1.36 | 3.6 | 2.34 | 1.19 |
| CC(=O)OCC1=C(C(=O)O)N2C(=O)[C@@H](N)[C@H]2SC1 [7-Aminocephalosporanic acid] | 1.45 | 0.819 | 1.16 | 1 | 0.55 | 0.832 |
| O=C(NCC1CCOCC1)c1cnc(Nc2ccc(Cl)cc2Cl)nc1C(F)(F)F | 0.865 | 1.09 | 1.36 | 3.43 | 1.64 | 3.11 |
| C=CCN1C[C@H](C(=O)N(CCCN(C)C)C(=O)NCC)C[C@@H]2c3cccc4[nH]cc(c34)C[C@H]21 [Cabergoline] | 1.45 | 0.993 | 1.12 | 1.34 | 0.928 | 1.3 |
| CC[C@@H]1/C=C/C=C/C[C@H](C)[C@H](O)[C@](C)(O)C(=O)[C@H](C)[C@@H](O)[C@H](C)C(=O)[C@H](C)[C@@H](O)[C@H](C)/C=C/C(=O)O[C@H]2[C@@H](C)[C@@H](CC1)O[C@@]1(CC[C@@H](C)[C@@H](C[C@H](C)O)O1)[C@@H]2C [Oligomycin A] | 1.81 | 2.18 | 1.46 | 0.998 | 3.19 | 1.22 |
| COc1cc2c(cc1OC)C1CC(=O)C(CC(C)C)CN1CC2 (stereo not given) [Tetrabenazine (Xenazine)] | 0.961 | 1.86 | 0.948 | 1.12 | 1.74 | 1.45 |
| CCN(C)C(=O)Oc1cccc([C@H](C)N(C)C)c1 [Rivastigmine Tartrate] | 0.824 | 0.471 | 0.382 | 0.816 | 0.806 | 1.45 |
| CC(C)(C)c1cc(C=C(C#N)C#N)cc(Br)c1O | 1.41 | 1.74 | 0.863 | 1.1 | 1.39 | 1.52 |
| CC(C)=CCOc1c2occc2cc2ccc(=O)oc12 [Imperatorin] | 1.11 | 0.594 | 0.803 | 0.939 | 0.503 | 1.32 |
| N.N.[Cl][Pt][Cl] [Cisplatin] | 1.62 | 1.39 | 0.914 | 0.888 | 1.55 | 0.788 |
| CN(C)Cc1c[nH]c2ccccc12 [Gramine] | 1.2 | 0.885 | 1.29 | 0.772 | 0.674 | 1.45 |
| CC(O)(CS(=O)(=O)c1ccc(F)cc1)C(=O)Nc1ccc(C#N)c(C(F)(F)F)c1 (stereo not given) [Bicalutamide] | 1.1 | 1.04 | 0.992 | 1.28 | 0.832 | 1.65 |
| O=C1CC[C@@]2(O)[C@H]3Cc4ccc(O)c5c4[C@@]2(CCN3CC2CC2)[C@H]1O5 [Naltrexone HCl] | 1.26 | 0.818 | 0.868 | 0.982 | 1.84 | 1.99 |
